Reference: PubChem BioAssay AID1159580 (chemical genetic matrix, 2015)
The campaign covered roughly 5,500 compounds. About 2,000 (36%) were called active. Another 18% or so got no clear call; they are omitted. Rule as the data show it: active = normalized growth mostly below about 0.91 (no sharp cut-off); inconclusive = no clear call, values can overlap the other calls; inactive = mostly above about 0.92. This is one part of the list.

Assay: chemical genetic growth profiling, strain panel (AID 1159580);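 also: tested at 20 µM; growth read once vehicle control cultures reached saturation at 30 °C; 1 = growth at the plate median or of vehicle wells; lower values mean less growth of the strain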
Conditions: growth OD

Measured: normalized growth

CC(=O)Oc1ccc2c(c1)CCC1C2CC[C@]2(C)C(=O)CCC12 (stereo not given in full)
inactive: S. cerevisiae deletion strains, locus YJR043C, strain POL32, stronger effect = lower value 0.982 | S. cerevisiae deletion strains, locus YJR066W, strain TOR1, stronger effect = lower value 0.895 | S. cerevisiae deletion strains, locus YKL009W, strain mrt4, stronger effect = lower value 0.972 | S. cerevisiae deletion strains, locus YKL068W, stronger effect = lower value 1.02 | S. cerevisiae deletion strains, locus YKL085W, strain MDH1 (second series), stronger effect = lower value 1 | S. cerevisiae deletion strains, locus YKL085W, strain MDH1, stronger effect = lower value 1 | S. cerevisiae deletion strains, locus YKL160W, strain elf1, stronger effect = lower value 0.986 | S. cerevisiae deletion strains, locus YKL190W, strain CNB1, stronger effect = lower value 1 | S. cerevisiae deletion strains, locus YKR001C, strain vps1, stronger effect = lower value 1.01 | S. cerevisiae deletion strains, locus YKR026C, strain gcn3, stronger effect = lower value 0.984 | S. cerevisiae deletion strains, locus YKR091W, strain srl3, stronger effect = lower value 0.985 | S. cerevisiae deletion strains, locus YLL001W, strain dnm1, stronger effect = lower value 0.964 | S. cerevisiae deletion strains, locus YLL026W, stronger effect = lower value 0.988 | S. cerevisiae deletion strains, locus YLL041C, strain sdh2, stronger effect = lower value 0.983 | S. cerevisiae deletion strains, locus YLR027C, strain aat2, stronger effect = lower value 0.983 | S. cerevisiae deletion strains, locus YLR039C, strain RIC1, stronger effect = lower value 0.725 | S. cerevisiae deletion strains, locus YLR058C, strain SHM2, stronger effect = lower value 0.987 | S. cerevisiae deletion strains, locus YLR102C, strain apc9, stronger effect = lower value 1.02 | S. cerevisiae deletion strains, locus YLR113W, strain HOG1, stronger effect = lower value 0.991 | S. cerevisiae deletion strains, locus YLR221C, strain rsa3, stronger effect = lower value 0.991 | S. cerevisiae deletion strains, locus YLR258W, strain gsy2, stronger effect = lower value 0.985 | S. cerevisiae deletion strains, locus YLR262C, strain YPT6, stronger effect = lower value 0.623 | S. cerevisiae deletion strains, locus YLR268W, strain sec22, stronger effect = lower value 1.01 | S. cerevisiae deletion strains, locus YLR320W, strain mms22, stronger effect = lower value 0.983 | S. cerevisiae deletion strains, locus YLR330W, strain CHS5, stronger effect = lower value 1 | S. cerevisiae deletion strains, locus YLR342W, strain FKS1 (second series), stronger effect = lower value 0.959 | S. cerevisiae deletion strains, locus YLR342W, strain FKS1, stronger effect = lower value 0.965 | S. cerevisiae deletion strains, locus YLR357W, strain rsc2, stronger effect = lower value 0.981 | S. cerevisiae deletion strains, locus YLR370C, strain arc18, stronger effect = lower value 0.975 | S. cerevisiae deletion strains, locus YLR371W, strain rom2, stronger effect = lower value 1.02 | S. cerevisiae deletion strains, locus YLR384C, strain iki3, stronger effect = lower value 0.961 | S. cerevisiae deletion strains, locus YLR418C, strain cdc73, stronger effect = lower value 0.966 | S. cerevisiae deletion strains, locus YML016C, strain PPZ1, stronger effect = lower value 1 | S. cerevisiae deletion strains, locus YML032C, strain rad52, stronger effect = lower value 0.997 | S. cerevisiae deletion strains, locus YML120C, strain ndi1, stronger effect = lower value 0.986 | S. cerevisiae deletion strains, locus YML124C, strain tub3, stronger effect = lower value 1.02 | S. cerevisiae deletion strains, locus YMR058W, strain fet3, stronger effect = lower value 0.96 | S. cerevisiae deletion strains, locus YMR078C, strain ctf18, stronger effect = lower value 0.999 | S. cerevisiae deletion strains, locus YMR125W, strain sto1, stronger effect = lower value 0.992 | S. cerevisiae deletion strains, locus YMR129W, stronger effect = lower value 0.987 | S. cerevisiae deletion strains, locus YMR205C, strain PFK2, stronger effect = lower value 0.947 | S. cerevisiae deletion strains, locus YMR223W, strain ubp8, stronger effect = lower value 0.996 | S. cerevisiae deletion strains, locus YMR231W, strain pep5, stronger effect = lower value 0.964 | S. cerevisiae deletion strains, locus YMR307W, strain GAS1, stronger effect = lower value 1.07 | S. cerevisiae deletion strains, locus YNL067W, strain RPL9B, stronger effect = lower value 0.956 | S. cerevisiae deletion strains, locus YNL071W, strain lat1, stronger effect = lower value 0.994 | S. cerevisiae deletion strains, locus YNL128W, strain TEP1, stronger effect = lower value 1.02 | S. cerevisiae deletion strains, locus YNL183C, strain NPR1, stronger effect = lower value 0.894 | S. cerevisiae deletion strains, locus YNL209W, strain ssb2, stronger effect = lower value 0.982 | S. cerevisiae deletion strains, locus YNL233W, strain BNI4, stronger effect = lower value 0.949 | S. cerevisiae deletion strains, locus YNL248C, strain rpa49, stronger effect = lower value 1 | S. cerevisiae deletion strains, locus YNL250W, strain rad50, stronger effect = lower value 1.01 | S. cerevisiae deletion strains, locus YNL271C, strain bni1, stronger effect = lower value 1.02 | S. cerevisiae deletion strains, locus YNL298W, strain CLA4, stronger effect = lower value 0.962 | S. cerevisiae deletion strains, locus YNL307C, strain MCK1, stronger effect = lower value 1.01 | S. cerevisiae deletion strains, locus YNL322C, strain KRE1 (second series), stronger effect = lower value 0.967 | S. cerevisiae deletion strains, locus YNL322C, strain KRE1, stronger effect = lower value 1 | S. cerevisiae deletion strains, locus YNR049C, strain mso1, stronger effect = lower value 0.992 | S. cerevisiae deletion strains, locus YNR052C, strain pop2, stronger effect = lower value 0.996 | S. cerevisiae deletion strains, locus YOL006C, strain TOP1, stronger effect = lower value 0.719 | S. cerevisiae deletion strains, locus YOL012C, strain htz1 1.64 | S. cerevisiae deletion strains, locus YOL147C, strain pex11, stronger effect = lower value 1.01 | S. cerevisiae deletion strains, locus YOR001W, strain rrp6, stronger effect = lower value 0.972 | S. cerevisiae deletion strains, locus YOR061W, strain CKA2, stronger effect = lower value 1 | S. cerevisiae deletion strains, locus YOR069W, strain VPS5, stronger effect = lower value 1.01 | S. cerevisiae deletion strains, locus YOR070C, strain gyp1, stronger effect = lower value 0.988 | S. cerevisiae deletion strains, locus YOR080W, strain dia2, stronger effect = lower value 0.983 | S. cerevisiae deletion strains, locus YOR083W, strain WHI5, stronger effect = lower value 0.976 | S. cerevisiae deletion strains, locus YOR106W, strain vam3, stronger effect = lower value 0.968 | S. cerevisiae deletion strains, locus YOR136W, strain idh2, stronger effect = lower value 1.01 | S. cerevisiae deletion strains, locus YOR144C, strain elg1, stronger effect = lower value 1.01 | S. cerevisiae deletion strains, locus YOR231W, strain MKK1, stronger effect = lower value 0.928 | S. cerevisiae deletion strains, locus YOR265W, strain rbl2, stronger effect = lower value 0.989 | S. cerevisiae deletion strains, locus YOR270C, strain vph1, stronger effect = lower value 0.975 | S. cerevisiae deletion strains, locus YOR290C, strain snf2, stronger effect = lower value 0.998 | S. cerevisiae deletion strains, locus YOR316C, strain cot1, stronger effect = lower value 1.03 | S. cerevisiae deletion strains, locus YPL051W, strain arl3, stronger effect = lower value 0.979 | S. cerevisiae deletion strains, locus YPL078C, strain atp4, stronger effect = lower value 0.959 | S. cerevisiae deletion strains, locus YPL106C, strain sse1, stronger effect = lower value 1.02 | S. cerevisiae deletion strains, locus YPL240C, strain hsp82, stronger effect = lower value 0.969 | S. cerevisiae deletion strains, locus YPL241C, strain CIN2, stronger effect = lower value 1.01 | S. cerevisiae deletion strains, locus YPL256C, strain CLN2, stronger effect = lower value 0.945 | S. cerevisiae deletion strains, locus YPR119W, strain clb2, stronger effect = lower value 1.01 | S. cerevisiae deletion strains, locus YPR141C, strain kar3, stronger effect = lower value 1.02 | S. cerevisiae deletion strains, locus YPR163C, strain tif3, stronger effect = lower value 1.03 | S. cerevisiae deletion strains, locus YPR167C, strain met16, stronger effect = lower value 1.02 | S. cerevisiae deletion strains, strain wtn01, stronger effect = lower value 0.997 | S. cerevisiae strains, strain wild type, stronger effect = lower value 0.993
active: S. cerevisiae deletion strains, locus YLR262C, strain YPT6 (second series), stronger effect = lower value 0.689 | S. cerevisiae deletion strains, locus YOR184W, strain ser1, stronger effect = lower value 0.86
